This is a sample that favours compounds with a hit; in the whole collection about 4.2% have one here.
TIM10 inh: growth inhibitors of TIM10 yeast strain; S. cerevisiae TIM10 strain growth, BacTiter-Glo luminescence, 24 h; inhibition, % at 10 µM; 330,000 compounds, 1.4% hits;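 active = inhibition of 40% or more at the single tested concentration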;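 note: wild-type TIM10 isogenic control strain grown at permissive 25 °C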
NALP3 yeast inh: inhibitors of NALP3 inflammasome in yeast; Yeast reconstituted NLRP3/ASC/caspase-1, beta-gal luminescence, 24 h; AID 2825; inhibition, % at 10 µM; 330,000 compounds, 0.39% hits;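 active = inhibition of 50% or more; inactive = inhibition below 50%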;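 note: plate controls were induced DMSO wells for no effect and uninduced yeast grown without galactose for full effect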
V-ATPase pH: alters yeast V-ATPase proton transport. S. cerevisiae, pHLuorin cytosolic pH fluorescence. response, % at 10 µM. 350,000 compounds, 0.37% hits. AID 504577; in the data active = response mostly above about 7.3%, no sharp cut-off; inactive = mostly below about 5.4%; note: actives read high
tim10-1 inh: tim10-1 yeast growth inhibition; inhibition, % at 20 µM; 330,000 compounds, 2.2% hits; S. cerevisiae tim10-1 ts strain growth, BacTiter-Glo, 24 h; AID 463190;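 active = inhibition of at least 40%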;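 note: mutant grown at 25 °C; 0% = DMSO wells with yeast and 100% = wells holding no yeast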
NALP1 yeast inh: inhibitors of NALP1 inflammasome in yeast. S. cerevisiae NALP1/ASC/caspase-1 growth, X-gal OD620, 72 h. inhibition, % at 10 µM. 280,000 compounds, 0.61% hits. AID 2071; in the data active = inhibition mostly above about 24%, no sharp cut-off; inactive = mostly below about 32%
tim23-1 inh: inhibits growth of tim23-1 mutant yeast. S. cerevisiae tim23-1 growth, BacTiter-Glo luminescence, 24 h. inhibition, % at 20 µM. 330,000 compounds, 1.3% hits. AID 463212;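 active = growth inhibition of the mutant yeast at or above 50%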;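 note: temperature-sensitive mutant grown at 25 °C; plate controls were DMSO-treated mutant yeast for no effect and medium wells lacking yeast for full effect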
tim10-1 confirm: confirmation of tim10-1 mutant yeast growth inhibitors | shares compounds with tim10-1 inh | S. cerevisiae tim10-1 ts strain growth, BacTiter-Glo, 24 h | inhibition, % at 20 µM | 7,400 compounds, 56% hits | AID 463213;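 active = inhibition of yeast growth at or above a set limit in either of two repeat tests at 20 µM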;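 note: tim10-1 mutant grown at permissive 25 °C to find synthetic lethal compounds; 0% = DMSO yeast wells and 100% = medium wells without yeast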
TIM10 conf: confirmation of TIM10 yeast growth inhibitors | shares compounds with TIM10 inh | S. cerevisiae tim10 strain growth, BacTiter-Glo luminescence, 24 h | inhibition, % at 10 µM | 4,600 compounds, 63% hits;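 active = inhibition of yeast growth at or above a set limit in either of two replicates at 10 µM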;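 note: this counterscreen used the strain with wild-type TIM10; 0% = yeast with DMSO and 100% = medium wells lacking yeast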
Starred values were filed as active, the others as inactive; . = not tested or not shown.

SMILES | TIM10 inh | NALP3 yeast inh | V-ATPase pH | tim10-1 inh | NALP1 yeast inh | tim23-1 inh | tim10-1 confirm | TIM10 conf
N/C(=N\OC(=O)Cc1ccc(-c2ccccc2)cc1)c1cccnc1 | 18.6 | 7.1 | 20.6 | 47.0* | -9.6 | 19.1 | 39.0* | .
COC(=O)/C=C1\SC(=NC(=O)c2cccc([N+](=O)[O-])c2)NC1=O | 7.3 | -3.1 | -0.5 | -24.0 | 0.0 | 5.2 | . | .
O=C(CCc1ccc(Oc2cc([N+](=O)[O-])cc([N+](=O)[O-])c2)cc1)N1CCCCC1 | 53.7* | 8.0 | 4.6 | 57.3* | 34.4 | 11.0 | 35.0* | 48.3*
CCc1ccc(N(CC(=O)NC2CCCC2)C(=O)CCC(=O)Nc2ccccn2)cc1 | 3.0 | 9.6 | 2.8 | 12.9 | 36.0 | 2.1 | . | .
Cc1ccc(-c2csc(-c3c[nH]c4ccccc34)n2)c(C)c1 | 42.8* | 28.6 | 1.6 | 41.3* | -7.7 | 40.7 | 38.7* | 47.6*
CCCCNC(=O)/C(C#N)=C/c1cccnc1 | 50.1* | 17.6 | -6.1 | 44.0* | 40.4 | 49.8 | 34.6* | 38.9*
CCN(c1cc(C)cc(C)c1)S(=O)(=O)c1nnc(NC(=O)c2ccco2)s1 | 12.6 | 4.3 | -2.2 | -3.6 | 13.3 | 27.5 | . | .
O=C1c2ccccc2C(=O)N1CN(C(=O)c1ccccc1)c1ccc(O)cc1 | 0.9 | 0.2 | 2.6 | 14.5 | 4.9 | 6.9 | . | .
O=C(CC1C(=O)NCCN1Cc1cccc(Oc2ccccc2)c1)NCCc1cscn1 (centres undefined) | 15.7 | -3.0 | 0.7 | 42.0* | -8.0 | 20.4 | 27.7 | .
Cc1ccc(-n2nnnc2C(Cl)(Cl)c2nnnn2-c2ccc(C)cc2)cc1 | 62.2* | 49.5 | 1.1 | 45.2* | -16.0 | 47.6 | 14.8 | 75.2*
CC(C)(C)c1cnnn1-c1ccc(NC(=O)c2ccc3c(c2)OCO3)cc1 | 42.0* | 5.3 | -2.7 | 43.8* | 28.2 | 37.9 | 25.6 | 33.8*
O=C(O)c1ccc(/C=C/c2ccc3cccc(O)c3n2)cc1 | 14.6 | 18.7 | 1.8 | 17.8 | -20.9 | 20.9 | . | .
COC(=O)c1ccccc1NC(=O)C1CCCN(S(=O)(=O)c2ccccc2)C1 (centres undefined) | 8.8 | 29.2 | -0.8 | 40.2* | -9.3 | 39.5 | 28.6 | .
CCCCCCSc1ccc([C@H]2N[C@@](C)(C(=O)OC)[C@H]3C(=O)N(C)C(=O)[C@@H]23)cc1 | 29.4 | 17.9 | -2.7 | 44.5* | . | 38.5 | 34.9* | .
CCOc1cccc2cc(-c3nnc(NCc4ccco4)s3)c(=O)oc12 | 23.2 | 2.0 | -0.8 | 40.4* | -27.9 | 22.7 | 20.9 | .
O=S(=O)(c1cccs1)N1CCN(c2ccccc2Cl)CC1 | 22.2 | 37.1 | 4.0 | 22.1 | 22.5 | 38.4 | . | .
CCOc1ccc(S(=O)(=O)N2CCN(c3ccccc3F)CC2)c2cccnc12 | 22.0 | 12.8 | 1.4 | 45.0* | 37.4 | 32.7 | 25.1 | .
CCN(CC(=O)Nc1ccccc1OC)C(=O)CN1C(=O)NC2(CCCC2)C1=O | -0.3 | 17.0 | 2.5 | -14.1 | . | -13.3 | . | .
Cc1ccc(Cl)cc1N1CCN(C(=O)CN2C(=O)c3cccc4cccc2c34)CC1 | 14.0 | 14.3 | -0.9 | 13.3 | 44.7 | 7.6 | . | .
Cc1cccc(C)c1OCc1cc(C(=O)N(Cc2nccn2C)C(C)C)no1 | 1.8 | 12.4 | -0.5 | 12.5 | 13.6 | 0.3 | . | .
Cc1ccc(/C=N/n2c(C)nc3ccccc3c2=O)o1 | -1.5 | 7.1 | -1.4 | -1.2 | 4.1 | 8.6 | . | .
COc1ccc(NC(=O)c2cncc(Br)c2)c(S(=O)(=O)N2CCOCC2)c1 | -6.7 | 10.7 | 1.4 | 5.3 | 1.8 | 9.9 | . | .
COc1ccc(C(=O)NCC2OCCc3ccccc32)c(O)c1 (centres undefined) | 33.4 | 32.5 | -2.5 | 45.1* | 13.5 | 34.8 | 22.6 | .
COc1ccc(C(=O)NC2CCCc3c2cnn3-c2cc(F)cc(F)c2)c(OC)c1OC (centres undefined) | 11.9 | 5.3 | -0.8 | 41.5* | 6.6 | 38.9 | 28.0* | .
O=[N+]([O-])c1ccc(N2CCN(c3ccccc3F)CC2)nc1 | . | . | 3.8 | . | -1.4 | . | . | .
O=c1[nH]ncc2c3ccccc3n(Cc3ccccc3F)c12 | -16.9 | 31.0 | 6.3 | -5.0 | 6.1 | -10.5 | . | .
S=c1[nH]nc(-c2cccs2)n1/N=C/c1cn(-c2ccccc2)nc1-c1ccccc1 | 17.5 | 15.6 | -4.2 | 23.1 | . | 29.0 | . | .
NC(=O)c1cc([N+](=O)[O-])ccc1NCc1cccc2ccccc12 | -2.6 | 5.3 | 1.4 | 6.7 | . | 17.3 | . | .

Source: PubChem
